Compounds without any hit were thinned out: in the full panel of roughly 83,000, 20% have a hit.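 Testing used 96-well plates and a 48-hour single-concentration exposure. Example: -40 means 40% of the starting cells died.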 Unmarked numbers belong to inactive results. Calls of active or inactive are those of the source. The calls were made as follows: active = growth percent below 10; inactive = the rest.
System: MDA-MB-468 breast
Assay: NCI-60 one-dose screen, 48 h (100 = growth as untreated, 0 = no growth, -100 = all killed)
Conditions: 10 µM unless noted

| SMILES | growth |
| --- | --- |
| c1ccc(CSc2nnc3c4c5c(sc4nc(-c4cccnc4)n23)CCCCCC5)cc1 | 0.132% (active) |
| CN(O)c1nc(N(C)O)nc(N2CCOCC2)n1 | -6.58% (active) |
| COc1ccccc1Nc1nnc(COc2ccc(CNC(=O)CCCC/C=C/C(C)C)cc2OC)o1 | 99.7% |
| CC(=O)Nc1nc(C)c(C(=O)NNC(=O)Nc2ccccc2)s1 | 61.4% |
| CNC(=O)c1cc(Oc2ccc3nc(NC(=O)c4ccc(N5CCOCC5)c(C(F)(F)F)c4)sc3c2)ccn1 | 80.5% |
| N#Cc1c(-c2ccc(Cl)cc2)n(O)c2ccccc12 | -3.01% (active) |
| O=c1nc2c(-c3nc4ccccc4s3)n[nH]n2c2sc3c(c12)CCCC3 | 120% |
| COc1ccc(C2SCC(=O)N2NC(=O)c2ccc(NC(=O)c3ccccn3)cc2)cc1OC (centres undefined) | 104% |
| C=CCn1c(C)nc2cc(Nc3nc(N4CCOCC4)nc4nc[nH]c34)ccc21 | 85.1% |
| C#CC(C)(O)[C@@H]1C[C@H](CC(=O)O)C1(C)C (some centres undefined) | 114% |
| COc1ccc2c(CCCCC(c3ccccc3)c3ccccc3)c3[n+](cc2c1OC)CCc1cc2c(cc1-3)OCO2 | -75.3% (active) |
| COc1cc(/C=C/C(=O)/C=C/c2ccc(-n3ccnc3C)cc2)ccc1O | 24.4% |
| COc1ccccc1C(=O)CSc1nc(Nc2ccc(S(N)(=O)=O)cc2)c2ccccc2n1 | 99.7% |
| Cc1ccc(C(=O)/C(=C/c2ccc([N+](=O)[O-])cc2)SCc2ccc(Cl)cc2)cc1 | 72.9% |
